Measured values reported in PubChem BioAssay AID618 (Sanford-Burnham Center for Chemical Genomics, 2007).
Among all 87,000 compounds or so, about 540 (0.62%) were called active. This is one part of a sample in which actives are shown more often than they occur. No rule for the calls is given here. Entries with a potency or affinity are not part of this list.

Assay: inhibitors of MT1-MMP promoter transcription, cell-based, luciferase reporter, luminescence (AID 618);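 also: actives suppress MT1-MMP promoter-driven transcription so potencies describe inhibitors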
Settings: MT1-MMP promoter luciferase reporter cells

Structure (SMILES) | outcome
O=C(Nc1ccccc1)NC1CC2CCC(C1)N2Cc1nnnn1Cc1ccc2c(c1)OCO2 (stereo not drawn) | inactive
O=C(NCc1ccc2c(c1)OCO2)c1c[nH]c2ccc(S(=O)(=O)N3CCOCC3)cc2c1=O | inactive
CN1C=CC(=C2C(=O)c3ccccc3C2=O)C=C1 | inactive
Cc1ccc(S(=O)(=O)NCc2cccnc2)s1 | inactive
COC(=O)CNC(=O)[C@@]1(C)C=C[C@@H](Cc2ccccc2)N1C(=O)OC | active
O=C(Nc1ccc(S(=O)(=O)N2CCOCC2)cc1)c1cccs1 | inactive
CCC(O)c1cc2c(cc1NC(=O)c1cccs1)OCCO2 (stereo not drawn) | inactive
COc1cc(/C=N/NC(=O)CCc2c(C)n[nH]c2C)ccc1O | inactive
CCCCCOC(=O)CSc1n[nH]c(=O)[nH]c1=O | inactive
Nc1nonc1C(=O)NCCNCc1cc(Br)ccc1OCc1ccc(F)cc1 | inactive
Nc1ccc2nc(-c3ccccc3)[nH]c2c1 | inactive
COc1ccccc1/C=N/NC(=O)C1=NNC(c2ccccc2)(c2ccccc2)C1 | inactive
COc1ccc(N/C=C(\C#N)c2ccc(OCCCF)cc2)cc1 | inactive
Cc1cc2ncn(CC(O)COC3CCCCC3)c2cc1C (stereo not drawn) | inactive
COc1cc(C(N)=O)ccc1OCc1ccccc1 | inactive
Cc1ccc(Nc2nc(N3CCOCC3)c3ccccc3n2)cc1 | inactive
CCC(=O)Nc1cc2c(cc1C(C)=O)OCCO2 | inactive
Cc1cccn2c(=O)c3cc(C(=O)NCc4ccco4)c(=N)n(CCOCCO)c3nc12 | inactive
CC(C(=O)NC(=O)NC1CCCCC1)N1CCN(c2ccccn2)CC1 (stereo not drawn) | inactive
C=C(C)Cn1c(CCNC(=O)C(C)(C)C)nc2ccccc21 | inactive
CC(C)=C1SC(N2CCN(Cc3ccccc3)CC2)=NC1=O | inactive
N#Cc1cc(N)c(Nc2ccccc2)cc1C#N | inactive
CCCC1=NCCn2cccc21 | inactive
Cc1ccc(-c2csc(NC(=O)c3ccno3)n2)cc1 | inactive
COc1cc(OC)cc(C(=O)Nc2nc3ccccc3[nH]2)c1 | inactive

Structure (SMILES) | outcome
O=C(Nc1cccnc1)c1noc2c1CCCCC2 | inactive
COc1ccc(C(=O)Nn2cnnc2)c(OC)c1 | inactive
CCC(SCC(=O)OC)C(=O)Nc1nnc(C(C)C)s1 (stereo not drawn) | inactive
N#C/C(=C/c1ccc(N2CCOCC2)o1)c1nc2ccccc2[nH]1 | inactive
CCCn1c(-c2ccc(OC)cc2)nc2c(=O)n(C)c(=O)[nH]c21 | inactive
CSc1nc2sc3c(c2c(=O)n1C)CCC(C)C3 (stereo not drawn) | inactive
CCC(CC)C(=O)NCCc1cc2c(C)ccc(C)c2[nH]c1=O | inactive
N#CC1=C(N)Oc2cc(N)ccc2C1c1ccc(F)cc1 (stereo not drawn) | inactive
COc1ccc(C(=O)Nn2c(SCC(=O)c3ccccc3)nc3ccccc3c2=O)cc1 | inactive
CCN1/C(=C/c2ccc3ccccc3[n+]2CC)C=Cc2ccccc21 | active
NC(=O)CSc1nnc2sc3ccccc3n12 | inactive
Cn1c(=O)c2c(nc(NCCc3ccccc3)n2Cc2ccc(F)cc2)n(C)c1=O | inactive
COc1ccc(-c2nc3ccccc3s2)cc1O | active
Cn1c(=O)c2c(nc(N3CCN(Cc4ccccc4)CC3)n2CCSc2ncccn2)n(C)c1=O | inactive
Cc1nc(-c2cccc(NC(=O)c3cccs3)c2)cs1 | inactive
COc1ccc(C(=O)Nc2nc3ccccc3[nH]2)cc1OC | inactive
CCOc1ccc(C(=O)Nc2cccc(C)n2)cc1 | active
COc1ccccc1C(=O)Nc1ccc2c(c1)nc(CN1CCN(C(C)=O)CC1)n2C | inactive
COc1ccc(C(=O)Nc2ccccc2C(=O)NCCN2CCOCC2)cc1 | inactive
CC(C)N(CCCNC(=O)CC1Oc2ccccc2NC1=O)Cc1ccccc1 (stereo not drawn) | inactive
Cc1nc(SCC(=O)NC2CCCC2)[nH]c(=O)c1Cc1ccccc1 | inactive
CCOC(=O)CSc1nc(-c2ccccc2)cc(C(F)(F)F)n1 | inactive
Cc1ccc(NC(=O)c2noc3c2CCCCC3)cc1C | inactive
C=CCOc1cccc(C2C(C(=O)c3ccco3)=C(O)C(=O)N2CCN2CCOCC2)c1 (stereo not drawn) | inactive
CCC(C)NC(=O)c1cc2cc3ccc(OC)cc3nc2s1 (stereo not drawn) | inactive

Structure (SMILES) | outcome
c1ccc(-c2noc(-c3ccccc3-c3ccccc3)n2)cc1 | inactive
C/C=C/c1ccc(OCCCNC)c(OC)c1 | inactive
COc1ccc(C)cc1S(=O)(=O)N1CCC(C(=O)NCCC2=CCCCC2)CC1 | inactive
O=C(Nc1ccc(N2CCOCC2)c(Cl)c1)c1ccco1 | inactive
CCN(C(=O)CN1CCN(c2ccccc2OC)CC1)c1c(N)n(Cc2ccccc2)c(=O)[nH]c1=O | inactive
COC(=O)c1cccc(NC(=O)c2cnoc2C)c1 | inactive
Cc1onc(-c2ccccc2)c1C(=O)Nc1ccccc1N1CCOCC1 | inactive
O=C(Cn1cnc2c(nnn2Cc2ccc(F)cc2)c1=O)OCc1ccccc1 | inactive
CCC(CO)Nc1ncnc2c1cnn2-c1ccc(OC)cc1 (stereo not drawn) | inactive
C=CCn1c(SCc2cc(=O)n3ccsc3n2)nc2scc(C3CC3)c2c1=O | inactive
COc1cccc(C2NC(=O)NC(C)=C2C(=O)OCCSC)c1OC (stereo not drawn) | inactive
Oc1ccc(Nc2nc3ccccc3nc2Nc2ccc(O)cc2)cc1 | inactive
O=C(O)c1ccc(COc2ccc(CO)cc2Cl)cc1 | inactive
CC1=NC(=O)C(N=Nc2ccccc2)N1c1ccccc1 (stereo not drawn) | inactive
COc1ccccc1NC(=O)CC1C(=O)NCCN1C(=O)Nc1ccc(Cl)c(Cl)c1 (stereo not drawn) | inactive
Cc1csc(-c2coc3cc(O)cc(C)c3c2=O)n1 | inactive
O=C(O)c1cnn(-c2ccccc2)c1-n1cccc1 | inactive
COC(=O)c1nn(-c2c(C)n(C)n(-c3ccccc3)c2=O)cc1O | inactive
CC(C)NC(=O)c1c2c(nc3ccccc13)CCCC2 | inactive
CCOC(=O)c1sc2nc3c(cc2c1N)COC(C)(C)C3 | inactive
O=C(CSc1ccccc1)Nc1cccnc1 | inactive
COc1ccc(C(=O)Nc2cccc(C)c2)cc1 | inactive
CCn1c(C)nc2cc(-c3nc4n(n3)Cc3ccccc3-4)ccc21 | active
c1ccc2nc(-c3nc4ccccc4[nH]3)ccc2c1 | active
CCOc1ccc(OCc2ccc(C(=O)N3CCCC3)o2)cc1 | inactive

Structure (SMILES) | outcome
Cc1ccc(SCc2nc(-c3ccccc3)no2)cc1 | inactive
CCn1ncc(Br)c1C(=O)Nc1ccc(C(=O)OC(C)C)cc1 | inactive
COc1ccc(CNC(=O)c2ccc3c(c2)N(C)C(=O)CS3=O)cc1 (stereo not drawn) | inactive
Cc1cccc(-c2noc(-c3ccc(F)cc3)n2)c1 | active
CSCC[C@H](NC(=O)CCn1nnc2ccccc2c1=O)C(=O)O | inactive
Cc1ccc(-c2csc3ncnc(NCCN4CCOCC4)c23)cc1 | inactive
CCc1ccc(OCCNC(=O)c2ccc(S(=O)(=O)N(C)C)cc2)cc1 | inactive
COc1ccc(Cc2nnc3n2N=C(c2cc4ccccc4o2)CS3)cc1OC | inactive
CC(C)OCCCNc1ncnc2c1cnn2-c1ccccc1 | active
CN(C)CCCN1c2ccccc2Sc2ccc(C(F)(F)F)cc21 | inactive
COc1ccc(C(=O)c2ccccc2)c(O)c1 | inactive
COCCn1c(C)cc(C2=NNC(=Nc3ccc(Cl)cc3Cl)SC2)c1C | inactive
Cc1ccc2nc(-c3ccccn3)oc2c1 | inactive
CNC(=O)[C@@]1(C)C=C[C@@H](Cc2ccccc2)N1C(=O)OC | inactive
Cc1nc2cc(-c3cccc(F)c3)nn2c(C)c1CCC(=O)N1CCN(c2ccccn2)CC1 | inactive
CCc1nnc(NC(=O)CN2C(=O)c3ccccc3S2(=O)=O)s1 | inactive
CCCCS(=O)(=O)/C=C\C=C/S(=O)(=O)CCCC | active
O=C1C2CC=C(Cl)CC2C(=O)N1CCc1ccccc1 (stereo not drawn) | inactive
O=C(CSc1nnc(-c2ccc3c(c2)OCCO3)o1)N1CCCC1 | inactive
COC(=O)C(C(=O)Nc1ncccn1)C1CCCCCC1 (stereo not drawn) | inactive
Cc1nc2ccc(-c3nc4ccccc4o3)cc2[nH]1 | inactive
COC(=O)c1ccc(Oc2cc(C)nc(SC)n2)cc1 | inactive
c1ccc2c(c1)CCN(c1nc3cc4c(cc3s1)OCO4)C2 | inactive
O=C(NCC(c1cccs1)N1CCOCC1)c1ccc(Cl)s1 (stereo not drawn) | active
Cc1ccc(OCC(=O)Nc2ccc(N3CCOCC3)cc2)cc1 | inactive

Structure (SMILES) | outcome
Cc1noc(C)c1CSc1nc2[nH]ncc2c(=O)n1-c1ccccc1 | active
Cc1cc(C(C)(C)C)oc1C(=O)Nc1ccc(CC(=O)O)cc1 | inactive
CC1=C(C)/C(=N\OS(=O)(=O)c2ccccc2)C=CC1=O | inactive
COc1cc(C2=NOC(C(=O)NCc3cccs3)C2)cc(OC)c1OC (stereo not drawn) | inactive
Cc1ccc(S(=O)(=O)N2C(=S)SCC2(C)C)cc1 | inactive
Cc1oc(-c2nc3ccccc3n2C)cc1C(=O)c1ccccc1 | active
CCC1CCCCN1S(=O)(=O)c1ccc(NC(=O)CSc2ncccc2C(=O)O)cc1 (stereo not drawn) | inactive
NS(=O)(=O)c1ccc(NS(=O)(=O)c2cccs2)cc1 | inactive
Cc1ccsc1C(=O)OCC(=O)c1cc(C)n(CC2CCCO2)c1C (stereo not drawn) | active
Cc1nn2c(-c3ccc(Cl)cc3)nnc2s1 | inactive
CCOC(=O)COc1nc(Nc2ccccc2C)nc(N(C)C)n1 | inactive
CCCCC(=O)Nc1ccc(C(=O)N2CCC(C(=O)OCC)CC2)cc1 | inactive
C=CCNC(=O)c1ccc2nccnc2c1 | inactive
O=C(c1ccco1)N1CCN(C(=O)N2c3ccccc3Sc3ccccc32)CC1 | active
Cc1ccc(C)c(N(CC(=O)NC2CCCCC2)C(=O)CCC(=O)Nc2ccccn2)c1 | inactive
O=C(NC1=NCCS1)C1COc2ccccc2O1 (stereo not drawn) | active
CC(=O)N1CCc2[nH]c3ccccc3c2C1 | inactive
CC(/C=C/c1ccc(O)cc1)=N/O | inactive
CNc1nc(-c2ccccn2)nnc1-c1ccccc1 | inactive
COc1cccc(-c2cn3nc4c(nc3n2)CCCC4)c1 | active
Cc1cc(C)n2nc(S(=O)(=O)NC3CCCCC3)nc2n1 | inactive
Cc1cccc(NCc2ccccc2O)n1 | inactive
O=C(CSc1nc2ccccc2c(=O)n1NC(=O)Cc1ccccc1)NCc1ccco1 | inactive
